Measured values published in PubChem BioAssay (NCATS).
“And” between values parts separate entries of the source, which are not always exact repeats. Equal entries are not always repeated. Inconclusive results are not listed. Where a call stands in place of a potency, no number is given. Unmarked numbers belong to inactive results. The source made the active and inactive calls. Calls come from the whole dose curve; as a rule, active = well fitted inhibition curve with a large enough effect; inconclusive = small, poorly fitted or top-dose-only effect; inactive = no such curve, though single readings can be large or run the other way.

Assay: Primary qHTS for inhibitors of nuclear receptor binding SET domain protein 2 (NSD2) in an RCH-ACV wild type WT cells (2C) (AID 1645877); note: nearly all actives have a fitted effect of over 70% in size
Details: RCH-ACV (leukaemia line) NSD2 WT (2C) viability, CellTiter-Glo, 72 h; series mostly up to 44.9 µM
Potency is the fitted concentration of half-maximal effect.

Q: Which Potency does the source give for O=C(O)c1c(O)c(-c2ccccc2)nc2ccccc12 here?
A: Its Potency is “inactive”.

Q: For COc1ccc(N2CCOCC2)c2sc(NC(=O)N3CCC(C)(O)CC3)nc12, which Potency is on record?
A: Its Potency is “inactive”.

Q: With Cn1c(=O)n(-c2ccc(C(C)(C)C#N)cc2)c2c3cc(C#Cc4cccnc4)ccc3ncc21 as the molecule, how does the Potency read?
A: The Potency was 14.2 nM (active).

Q: Which Potency does the source give for CC[C@]12C=CCN3CC[C@@]4(c5cc([C@@]6(C(=O)OC)C[C@H]7C[C@@H](C(C)(F)F)CN(Cc8c6[nH]c6ccccc86)C7)c(OC)cc5N(C)[C@H]4[C@@](O)(C(=O)OC)[C@@H]1OC(C)=O)[C@@H]32 here?
A: Its Potency is 87.9 nM (active).

Q: For Nc1nc2c(c(N3CCNCC3)n1)CCC1=C2[C@@H]2CCCC[C@@H]2O1, which Potency is on record?
A: The Potency was 16300 nM (active).

Q: Which Potency does the source give for O=C(Nc1ccn[nH]1)c1c(F)cccc1F here?
A: Its Potency is “inactive”.

Q: With Cc1cc(Nc2cc(N3CCN(C)CC3)nc(/C=C/c3ccccc3)n2)n[nH]1 as the molecule, how does the Potency read?
A: Its Potency is 649 nM (active) and 742 nM (active).

Q: With O=C(O)Cc1ccc2oc(-c3ccc(NC(=O)/C=C/c4ccc(Br)cc4)c(F)c3)nc2c1 as the molecule, how does the Potency read?
A: Its Potency is “inactive”.

Q: Which activity change, negative = cell killing does the source give for CC(=O)N[C@H]1[C@H](O[C@H]2CC[C@@]3(C)C(CC[C@]4(C)C3CC=C3[C@@H]5CC(C)(C)CC[C@]5(C(=O)OC5OCC(O)C(O)C5O)CC[C@]34C)C2(C)C)O[C@H](COC2OC(C)C(O)C(OC3OC(C)C(O)C(O)C3O)C2O)[C@@H](O)[C@@H]1O (some centres undefined) here?
A: Its activity change, negative = cell killing is 1.82% [at 9.23 µM].

Q: For CC1CC[C@]2(C(=O)O)CC[C@]3(C(=O)O)C(=CCC4[C@@]5(C)CC[C@H](O[C@@H]6O[C@H](CO)[C@@H](O)[C@H](O)[C@H]6O)C(C)(C)C5CC[C@]43C)C2C1C (some centres undefined), which Potency is on record?
A: Its Potency is “inactive”.

Q: Which Potency does the source give for CNC(=O)c1cccc(-c2ccc3c(N4CCOC[C@@H]4C)nc(N4CCOC[C@@H]4C)nc3n2)c1 here?
A: The Potency was 230 nM (active) and 326 nM (active) and 296 nM (active).

Q: With C=C1C(=O)O[C@@H]2C[C@H](C)[C@@]3(O)C=C(C(C)=O)[C@]4(CC3C[C@H]12)C(=O)O[C@H]1C[C@@H](C)C(CCC(C)=O)=CC[C@H]14 (some centres undefined) as the molecule, how does the Potency read?
A: Its Potency is 8930 nM (active).

Q: With Cn1cc(-c2ccc3nnc(Sc4ccc5nn(C)cc5c4)n3n2)cn1 as the molecule, how does the Potency read?
A: Its Potency is “inactive”.

Q: With C[C@H](O)[C@H](O)/C=C/c1cccc(O)c1CO as the molecule, how does the Potency read?
A: The Potency was “inactive”.

Q: With C[C@@H]1C(=O)O[C@H](C)[C@H]1CC(=O)[C@](C)(O)[C@H]1CC[C@@]2(O)C3=CC(=O)[C@@H]4C[C@@H](O)[C@@H](O)C[C@]4(C)C3CC[C@]12C (some centres undefined) as the molecule, how does the Potency read?
A: Its Potency is “inactive”.

Q: With CC1=C(C)C(=O)OC(C(C)C2CCC3C4CC=C5CC(OC6OC(COC7OC(CO)C(O)C(O)C7O)C(O)C(O)C6O)CC(O)C5(C)C4CCC23C)C1 (centres undefined) as the molecule, how does the Potency read?
A: The Potency was “inactive”.

Q: With CCOCc1cc(OC)c(-c2ccc(C[C@H](NC(=O)c3c(F)cccc3F)C(=O)O)cc2)c(OC)c1 as the molecule, how does the Potency read?
A: The Potency was “inactive”.

Q: Which Potency does the source give for Cc1ccc(S(=O)(=O)c2ccc([N+](=O)[O-])o2)cc1 here?
A: Its Potency is 163 nM (active).

Q: Which Potency does the source give for COc1cc(C2Oc3c(OC)cc(CCCO)cc3C2CO)ccc1O[C@H]1O[C@H](C)[C@@H](O)[C@H](O)[C@@H]1O (some centres undefined) here?
A: Its Potency is “inactive”.

Q: For C=C1C(O)C[C@@H]2C(C(=O)O)=CO[C@@H](O[C@@H]3O[C@H](CO)[C@@H](O)[C@H](O)[C@H]3OC(=O)c3ccc(O)cc3)[C@H]12 (some centres undefined), which Potency is on record?
A: Its Potency is “inactive”.

Q: For Cc1[nH]nc(C(F)(F)F)c1Cc1sc2c(c1C(=O)N1C[C@](C)(O)CO1)c(=O)n(C)c(=O)n2C(C)C, which Potency is on record?
A: Its Potency is “inactive”.

Q: Which Potency does the source give for CC(C(O)/C=C/C(C)(C)O)C1CCC2(C)C3C(=O)C=C4C(CCC(O)C4(C)C)C3(C)CCC12C (centres undefined) here?
A: Its Potency is “inactive”.

Q: With COCCOc1cnc2ccn([C@H](C)c3nnc4c(F)cc(-c5cnn(C)c5)cn34)c(=O)c2c1 as the molecule, how does the Potency read?
A: The Potency was “inactive”.

Q: For C[C@@H]1[C@H]2[C@H](O[C@@H]3O[C@H](CO)[C@@H](O)[C@H](O)[C@H]3O)OC=C(C(=O)O)[C@H]2C[C@@H]1O, which Potency is on record?
A: Its Potency is “inactive”.

Q: Which Potency does the source give for Cc1cc(C(=O)N2CCCCc3ccccc32)ccc1CNC(=O)N1CCC[C@H]1C(=O)N(C)C here?
A: Its Potency is “inactive”.

Q: Which Potency does the source give for O=C(O[C@H]1[C@@H]2C=CO[C@@H](O[C@@H]3O[C@H](CO)[C@@H](O)[C@H](O)[C@H]3O)[C@@H]2[C@@]2(CO)O[C@@H]12)c1ccccc1 here?
A: The Potency was “inactive”.

Q: With O=C1NC(=O)C(c2cn3c4c(cccc24)CCC3)C1c1c[nH]c2ccccc12 (centres undefined) as the molecule, how does the Potency read?
A: The Potency was 916 nM (active).

Q: With COc1cc(O)c2c(c1)C1=CC(O)C(O)CC1(C)OC2=O (centres undefined) as the molecule, how does the Potency read?
A: Its Potency is “inactive”.

Q: For C=CC(C)(O)C(O)CC1C(C)(O)C(O)C(O)C2C(C)(C)CCCC21C (centres undefined), which Potency is on record?
A: The Potency was “inactive”.

Q: Which Potency does the source give for CC1(C)CCCC2(C)C(C(=O)O)=CCC12 (centres undefined) here?
A: The Potency was “inactive”.

Q: For O=C(O)[C@@H]1C[C@H]2C[C@@H](CCc3nn[nH]n3)CC[C@H]2CN1, which Potency is on record?
A: Its Potency is “inactive”.

Q: Which Potency does the source give for COC(=O)C1(C)c2[nH]c3ccccc3c2CCN1C(=O)CCl (centres undefined) here?
A: Its Potency is 2580 nM (active).

Q: With CC/C=C\CCO[C@@H]1O[C@H](CO[C@@H]2OC[C@H](O)[C@H](O)[C@H]2O)[C@@H](O)[C@H](O)[C@H]1O as the molecule, how does the Potency read?
A: Its Potency is “inactive”.

Q: With O=C(NCc1cccc(O)c1)Nc1nc(-c2ccncc2)cs1 as the molecule, how does the Potency read?
A: The Potency was 2350 nM (active).

Q: With C[C@@H]1O[C@@H](O[C@H]2[C@H](O[C@H]3CC[C@@]4(C)C(CC[C@]5(C)C4CC=C4[C@@H]6CC(C)(C)CC[C@]6(C(=O)O[C@@H]6OC[C@H](O)[C@H](O)[C@H]6O[C@@H]6O[C@@H](C)[C@H](O[C@@H]7O[C@H](CO)[C@@H](O)[C@H](O)[C@H]7O)[C@H](O)[C@H]6O)[C@H](O)C[C@]45C)C3(C)C)O[C@H](CO)[C@@H](O[C@@H]3OC[C@@H](O)[C@H](O)[C@H]3O)[C@@H]2O)[C@H](O)[C@H](O)[C@H]1O (some centres undefined) as the molecule, how does the activity change, negative = cell killing read?
A: The activity change, negative = cell killing was -15.2% [at 9.23 µM].

Q: Which Potency does the source give for CC1OC(OC2CCC3(C)C(CCC4(C)C3CC=C3C5CC(C)(C)CCC5(C(=O)OC5OC(CO)C(O)C(O)C5O)CCC34C(=O)O)C2(C)C)C(O)C(O)C1O (centres undefined) here?
A: The Potency was “inactive”.

Q: Which Potency does the source give for CC(=O)N1CCc2ccc(O)c(OC3OC(COC4OCC(O)(CO)C4O)C(O)C(O)C3O)c2C1Cc1ccc(O)cc1 (centres undefined) here?
A: The Potency was “inactive”.

Q: Which activity change, negative = cell killing does the source give for CC(CCC1(O)OC2CC3C4CCC5CC(O[C@@H]6O[C@H](CO)[C@@H](O)[C@H](O)[C@H]6O[C@@H]6O[C@@H](C)[C@H](O)[C@@H](O)[C@H]6O)C(O)CC5(C)C4CCC3(C)C2C1C)CO[C@@H]1O[C@H](CO)[C@@H](O)[C@H](O)[C@H]1O (some centres undefined) here?
A: Its activity change, negative = cell killing is -13.5% [at 9.23 µM].

Q: For CC/C=C\C/C=C\C/C=C\CCCCCCCC(=O)OCC(O)COC1OC(CO)C(O)C(O)C1O (centres undefined), which Potency is on record?
A: Its Potency is “inactive”.
